Measurements as given in PubChem BioAssay.
Inconclusive results are not listed. Calls of active or inactive are those of the source.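 The calls were made as follows, unless noted: active = inhibition above 54%, about 3 SD of non-fluorescent compounds; inactive = the rest.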

How the values were obtained:
[1] = yeast TOR pathway RPL19A-GFP modulators, primary screen, cell-based, S. cerevisiae, multiplex flow cytometry (AID 1862; in the data active = percent of DMSO control GFP below about 86%;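 also: lower values mimic rapamycin by blocking the RPL19A rise seen in DMSO cells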); details: S. cerevisiae RPL19A-GFP strain, flow cytometry fluorescence, 3 h; at 10 µM; stronger effect = lower value
[2] = modulators of MEP2-GFP levels in yeast, primary screen, S. cerevisiae, multiplex flow cytometry (AID 1867;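 active = GFP response, as percent of the DMSO control, above the screen-wide mean plus 3 SD, about 139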;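 also: median GFP channel fluorescence of barcode-gated MEP2-GFP cells measured by flow cytometry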); details: S. cerevisiae MEP2-GFP strain, 3 h, at 10 µM, stronger effect = higher value, 100% means same as DMSO wells
[3] = modulators of CIT2-GFP expression in yeast, primary screen, S. cerevisiae, GFP fusion, multiplex flow cytometry (AID 1870;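 active = percent response above a set limit, the screen-wide mean plus 3 SD, cut at about 130% in these data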;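 also: barcoded CIT2-GFP strain pooled with four other GFP strains with rapamycin as positive control; median GFP fluorescence per well over plate mean of DMSO wells so 100% = DMSO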); details: 3 h, at 10 µM, stronger effect = higher value
[4] = modulators of LAP4-GFP expression in yeast, primary screen, S. cerevisiae, multiplex flow cytometry (AID 1873;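 active = GFP signal, as percent of the solvent control, above the screen mean plus 3 SD, about 149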); details: 3 h, at 10 µM, stronger effect = higher value
[5] = modulators of AGP1-GFP expression in yeast TOR pathway, primary screen, cell-based, multiplex flow cytometry, S. cerevisiae (AID 1887;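 active = GFP signal above the screen-wide mean plus 3 SD, that is over about 124.5% of the solvent control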;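 also: AGP1-GFP fusion strain of S. cerevisiae within a five-strain barcoded multiplex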); details: 3 h, at 10 µM, stronger effect = higher value
[6] = inhibitors of CD8+ T cell-vesicle binding, pilot screen, LFA-1/ICAM-1 modulator project, MLPCN validation set, flow cytometry (AID 2523;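 active = response below a set limit, under 55% cells CD8-positive and vesicle-bound, and CD8 cells' 90th-percentile brightness under 279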;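 as to vesicle binding response: mean PE anti-B7-1 fluorescence of CD8+ cells relative to row control; 100% = QL9-loaded vesicles with DMSO vehicle in the same plate row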); details: 2C mouse CD8+ T cells, at 7 µM, stronger effect = lower value; double positive events: measured here: CD8+/vesicle+ event percentage
[7] = biological target: Integrin beta-1 (Homo sapiens) + Integrin alpha-4 (Homo sapiens) (UniProt P13612+P05556); assay: inhibition of HUTS-21 binding to VLA-4, pilot screen, VLA-4 allosteric modulator project, U937 cells, HUTS-21 mAb, flow cytometry, validation set (AID 2674;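 active = inhibition above 50%, about 3 SD of the validation set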;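 also: antibody binding induced by the VLA-4 ligand LDV present at three times its Kd; 0% = LDV ligand with antibody and no compound and 100% = antibody without LDV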); details: HUTS-21 LIBS mAb binding, at 6.7 µM, stronger effect = higher value, binding induced by LDV ligand
Integrin beta-1 (Homo sapiens) + Integrin alpha-4 (Homo sapiens), sequence (P05556 whole entry, looked up): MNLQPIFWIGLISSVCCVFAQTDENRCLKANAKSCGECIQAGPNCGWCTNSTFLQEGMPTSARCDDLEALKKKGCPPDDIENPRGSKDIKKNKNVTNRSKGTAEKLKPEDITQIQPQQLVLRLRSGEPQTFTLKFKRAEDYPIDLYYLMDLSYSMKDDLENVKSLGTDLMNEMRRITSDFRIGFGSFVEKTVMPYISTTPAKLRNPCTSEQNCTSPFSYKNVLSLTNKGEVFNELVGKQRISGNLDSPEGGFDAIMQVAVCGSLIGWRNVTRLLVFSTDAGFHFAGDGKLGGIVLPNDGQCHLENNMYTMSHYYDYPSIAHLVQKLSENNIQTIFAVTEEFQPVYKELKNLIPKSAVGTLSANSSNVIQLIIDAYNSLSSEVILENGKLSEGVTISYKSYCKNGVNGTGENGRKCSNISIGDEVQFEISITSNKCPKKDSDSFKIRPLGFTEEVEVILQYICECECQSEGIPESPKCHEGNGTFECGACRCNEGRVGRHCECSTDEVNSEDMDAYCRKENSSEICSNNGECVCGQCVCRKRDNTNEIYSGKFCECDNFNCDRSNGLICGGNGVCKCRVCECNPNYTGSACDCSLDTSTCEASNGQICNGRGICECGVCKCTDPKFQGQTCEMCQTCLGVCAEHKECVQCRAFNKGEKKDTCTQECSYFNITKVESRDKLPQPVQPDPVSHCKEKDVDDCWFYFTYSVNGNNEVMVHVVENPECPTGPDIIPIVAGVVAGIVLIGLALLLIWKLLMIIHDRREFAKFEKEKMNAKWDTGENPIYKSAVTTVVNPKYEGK
Integrin beta-1 (Homo sapiens) + Integrin alpha-4 (Homo sapiens), sequence (P13612 whole entry, looked up): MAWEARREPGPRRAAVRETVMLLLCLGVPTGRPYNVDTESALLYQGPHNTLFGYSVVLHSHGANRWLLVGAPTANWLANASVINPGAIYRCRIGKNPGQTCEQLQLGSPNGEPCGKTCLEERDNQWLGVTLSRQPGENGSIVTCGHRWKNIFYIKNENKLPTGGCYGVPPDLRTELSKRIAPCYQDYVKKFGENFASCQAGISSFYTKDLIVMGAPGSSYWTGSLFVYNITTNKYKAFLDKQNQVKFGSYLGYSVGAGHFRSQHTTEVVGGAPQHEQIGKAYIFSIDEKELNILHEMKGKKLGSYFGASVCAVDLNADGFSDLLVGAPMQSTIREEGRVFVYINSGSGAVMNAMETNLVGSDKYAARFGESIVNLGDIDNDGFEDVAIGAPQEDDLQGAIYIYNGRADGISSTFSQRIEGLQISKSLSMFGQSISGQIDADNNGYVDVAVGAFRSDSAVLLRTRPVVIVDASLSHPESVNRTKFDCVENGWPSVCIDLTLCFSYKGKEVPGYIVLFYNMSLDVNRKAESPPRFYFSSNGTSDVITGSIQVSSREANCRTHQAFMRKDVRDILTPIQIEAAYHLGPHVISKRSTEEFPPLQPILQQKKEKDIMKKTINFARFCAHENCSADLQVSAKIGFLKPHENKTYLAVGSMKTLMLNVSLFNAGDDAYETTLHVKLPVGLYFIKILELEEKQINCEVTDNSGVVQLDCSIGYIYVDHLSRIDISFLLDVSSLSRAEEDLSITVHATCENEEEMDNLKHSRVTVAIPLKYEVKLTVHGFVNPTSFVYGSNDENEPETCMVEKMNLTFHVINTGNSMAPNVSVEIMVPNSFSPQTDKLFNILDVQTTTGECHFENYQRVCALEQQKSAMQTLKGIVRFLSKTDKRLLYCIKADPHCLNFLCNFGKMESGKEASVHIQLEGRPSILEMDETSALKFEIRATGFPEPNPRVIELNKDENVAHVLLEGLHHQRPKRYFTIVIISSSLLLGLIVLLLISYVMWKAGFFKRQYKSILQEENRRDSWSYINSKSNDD

[8] = superoxide lowering in aged yeast cells, pilot screen, validation compound set (AID 2706;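 active = superoxide response below 65% of plate, a cut near 3 SD across the whole screen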;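 also: yeast exposed to compound for one week at 30 degrees C before staining; 100% = mean of all compound wells on the same plate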); details: S. cerevisiae aging, superoxide DHE fluorescence; at 10 µM; stronger effect = lower value
[9] = biological target: Beta-adrenergic receptor kinase 1 (Homo sapiens) (UniProt P25098); assay: GRK2 binders displacing RNA aptamer, biochemical, validation, human GRK2, bead flow cytometry (AID 488806;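 active = aptamer binding inhibition above 30%, about 3 SD of noise from non-fluorescent compounds; inactive = inhibition at or below 30%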); details: bead-bound GRK2, FAM-aptamer displacement, at 10 µM, stronger effect = higher value
Beta-adrenergic receptor kinase 1 (Homo sapiens), sequence (P25098 whole entry, looked up): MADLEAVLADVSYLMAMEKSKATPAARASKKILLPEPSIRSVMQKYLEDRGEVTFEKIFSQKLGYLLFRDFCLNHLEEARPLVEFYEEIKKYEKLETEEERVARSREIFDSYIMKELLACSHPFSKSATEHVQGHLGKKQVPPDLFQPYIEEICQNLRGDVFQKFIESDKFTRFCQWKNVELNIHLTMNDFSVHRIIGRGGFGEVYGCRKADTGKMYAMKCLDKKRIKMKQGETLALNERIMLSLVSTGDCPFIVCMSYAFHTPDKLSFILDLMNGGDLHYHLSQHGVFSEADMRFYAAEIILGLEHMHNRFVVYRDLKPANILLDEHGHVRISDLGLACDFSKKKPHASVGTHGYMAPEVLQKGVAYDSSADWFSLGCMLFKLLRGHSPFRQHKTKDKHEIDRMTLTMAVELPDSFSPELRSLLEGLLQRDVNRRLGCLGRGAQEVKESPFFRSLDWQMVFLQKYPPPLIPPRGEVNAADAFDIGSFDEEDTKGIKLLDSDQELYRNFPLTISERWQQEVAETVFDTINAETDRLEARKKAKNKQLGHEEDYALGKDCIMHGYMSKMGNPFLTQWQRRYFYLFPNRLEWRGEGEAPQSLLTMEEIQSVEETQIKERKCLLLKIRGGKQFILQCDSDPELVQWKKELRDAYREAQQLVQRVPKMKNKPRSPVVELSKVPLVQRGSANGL

[10] = biological target: Beta-2 adrenergic receptor (Homo sapiens) (UniProt P07550); assay: beta2AR agonists driving receptor internalization, pilot screen, cell-based, FAP fluorogen, flow cytometry, validation set (AID 504459;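 active = percent response above 42, roughly 3 SD of non-fluorescent test compounds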;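 also: agonist-driven loss of surface beta2AR via internalization measured by FAP dye flow cytometry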); details: Am2.2-beta2AR cells, FAP surface receptor flow cytometry; at 10 µM; stronger effect = higher value
Beta-2 adrenergic receptor (Homo sapiens), sequence (P07550 whole entry, looked up, the tested form may be a part): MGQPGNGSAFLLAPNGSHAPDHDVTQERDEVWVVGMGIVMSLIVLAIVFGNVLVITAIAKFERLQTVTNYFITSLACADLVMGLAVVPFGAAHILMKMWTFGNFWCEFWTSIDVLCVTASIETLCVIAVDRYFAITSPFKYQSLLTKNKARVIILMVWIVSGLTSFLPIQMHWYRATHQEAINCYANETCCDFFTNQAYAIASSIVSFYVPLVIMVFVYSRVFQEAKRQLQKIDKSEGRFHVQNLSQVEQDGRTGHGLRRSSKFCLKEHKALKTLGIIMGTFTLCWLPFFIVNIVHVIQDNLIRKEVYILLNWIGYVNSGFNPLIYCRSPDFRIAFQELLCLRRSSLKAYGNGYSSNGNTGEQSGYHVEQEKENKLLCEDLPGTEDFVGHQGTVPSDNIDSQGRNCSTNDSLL

[11] = biological target: AP-2 complex subunit beta (Homo sapiens) (UniProt P63010); assay: inhibitors of arrestin peptide binding to AP2, pilot screen, biochemical, validation set, GST-AP2 beads, flow cytometry (AID 504541); details: FITC arrestin peptide, at 10 µM, stronger effect = higher value, AP2 beta2 appendage fragment, R879A mutant;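 also: AP2 carries R879A mutation and is captured from E. coli lysate; bead-bound FITC arrestin peptide fluorescence measuring arrestin peptide binding to AP2; 0% = DMSO wells and 100% = excess unlabeled arrestin peptide control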
AP-2 complex subunit beta (Homo sapiens), sequence (P63010 whole entry, looked up, the tested form may be a part, one chain of several): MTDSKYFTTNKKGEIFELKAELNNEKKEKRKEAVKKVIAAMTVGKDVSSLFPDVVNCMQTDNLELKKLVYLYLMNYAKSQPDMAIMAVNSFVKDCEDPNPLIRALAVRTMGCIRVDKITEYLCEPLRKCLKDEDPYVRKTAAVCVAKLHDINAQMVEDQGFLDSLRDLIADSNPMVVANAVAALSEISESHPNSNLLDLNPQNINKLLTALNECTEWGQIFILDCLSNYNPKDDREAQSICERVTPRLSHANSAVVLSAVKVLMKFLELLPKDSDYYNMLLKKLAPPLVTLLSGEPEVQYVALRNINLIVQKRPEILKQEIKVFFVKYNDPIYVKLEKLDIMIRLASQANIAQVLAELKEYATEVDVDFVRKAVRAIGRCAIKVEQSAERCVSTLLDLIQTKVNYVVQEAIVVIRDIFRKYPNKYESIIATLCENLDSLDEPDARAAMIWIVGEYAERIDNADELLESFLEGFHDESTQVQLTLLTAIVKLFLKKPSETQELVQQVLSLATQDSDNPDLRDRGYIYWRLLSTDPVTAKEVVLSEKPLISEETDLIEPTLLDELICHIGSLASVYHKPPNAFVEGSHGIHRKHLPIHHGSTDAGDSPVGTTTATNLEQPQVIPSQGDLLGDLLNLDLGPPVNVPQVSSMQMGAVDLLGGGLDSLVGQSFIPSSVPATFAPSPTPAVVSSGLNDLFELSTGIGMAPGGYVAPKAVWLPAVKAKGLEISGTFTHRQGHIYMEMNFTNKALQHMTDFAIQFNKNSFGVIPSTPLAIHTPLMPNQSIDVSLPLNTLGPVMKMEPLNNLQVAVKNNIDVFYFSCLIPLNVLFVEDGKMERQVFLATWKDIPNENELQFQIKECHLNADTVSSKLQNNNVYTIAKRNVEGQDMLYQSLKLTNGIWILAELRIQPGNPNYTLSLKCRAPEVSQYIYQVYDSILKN

[12] = yeast V-ATPase proton transport modulators, S. cerevisiae, pHLuorin, HTS validation (AID 504600; in the data active = response above about 15%;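 also: plate controls were DMSO for no effect and reference compound for full effect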); details: S. cerevisiae pHLuorin cytosolic pH, at 10 µM, stronger effect = higher value
[13] = test system: anti-desmoglein-3 scFv antibody binding to human DSG3; assay: inhibitors of anti-DSG3 scFv binding to DSG3, pilot screen, biochemical, validation compound set, bead-based, flow cytometry (AID 588368;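 active = binding below the plate cutoff, the plate median minus 3 SD, with a reading above zero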;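 also: signal is the median channel fluorescence of bead-bound GFP antibody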); details: Protein G beads, DSG3-Fc, scFv-GFP binding, at 10 µM, stronger effect = lower value
[14] = inhibitors of fungal efflux pumps CDR1, CDR2, MDR1, pilot screen, validation compound set, multiplex, phenotypic (AID 588506;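 active = efflux inhibition above 0.42, the validation set average plus 4 SD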;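 also: Nile Red retained in cells so higher fluorescence means more efflux inhibition; 0 = negative control wells and 1 = enniatin B 25 µM full block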); details: S. cerevisiae pump-expressing triplex, Nile Red efflux flow cytometry; at 10 µM; stronger effect = higher value; the pumps come from Candida albicans
[15] = biological target: ATP-binding cassette sub-family B member 6 (Homo sapiens) (UniProt Q9NP58); assay: ABCB6 transporter inhibitors, pilot screen, K562-ABCB6 cells, flow cytometry, validation set (AID 588550;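 active = inhibition above the screen-wide mean plus 3 SD, about 51%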;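 also: 0% = DMSO wells and 100% = benzethonium chloride 70 µM positive control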); details: K562-ABCB6 porphyrin accumulation, 1 h, at 10 µM, stronger effect = higher value
ATP-binding cassette sub-family B member 6 (Homo sapiens), sequence (Q9NP58 whole entry, looked up): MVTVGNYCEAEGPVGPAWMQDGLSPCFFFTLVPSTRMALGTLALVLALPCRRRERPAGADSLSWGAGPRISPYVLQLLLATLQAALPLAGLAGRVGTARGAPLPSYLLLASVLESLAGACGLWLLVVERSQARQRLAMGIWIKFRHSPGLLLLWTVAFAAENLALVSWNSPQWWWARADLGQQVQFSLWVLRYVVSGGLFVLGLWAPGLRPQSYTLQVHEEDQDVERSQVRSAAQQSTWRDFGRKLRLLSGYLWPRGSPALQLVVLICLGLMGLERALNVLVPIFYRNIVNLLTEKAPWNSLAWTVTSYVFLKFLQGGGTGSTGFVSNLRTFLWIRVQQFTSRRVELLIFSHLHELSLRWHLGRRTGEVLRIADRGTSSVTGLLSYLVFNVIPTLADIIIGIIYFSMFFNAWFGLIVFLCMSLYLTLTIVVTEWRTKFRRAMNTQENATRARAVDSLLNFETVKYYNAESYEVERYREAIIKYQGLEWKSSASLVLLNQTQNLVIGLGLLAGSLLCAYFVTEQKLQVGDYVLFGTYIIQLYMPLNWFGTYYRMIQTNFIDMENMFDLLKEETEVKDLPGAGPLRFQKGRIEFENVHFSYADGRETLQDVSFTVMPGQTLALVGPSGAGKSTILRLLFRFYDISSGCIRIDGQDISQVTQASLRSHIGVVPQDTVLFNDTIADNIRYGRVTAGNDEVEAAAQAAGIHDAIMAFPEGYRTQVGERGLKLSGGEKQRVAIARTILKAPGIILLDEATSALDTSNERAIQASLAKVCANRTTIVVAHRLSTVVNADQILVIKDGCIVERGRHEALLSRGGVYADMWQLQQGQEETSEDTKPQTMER

[16] = promoters of myeloid differentiation in arrested cells, primary screen, cell-based, GFP/MAC1 double positive, flow cytometry, validation set (AID 588685;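 active = differentiation response of at least 50%, scaled between solvent and reference control, from cells with both markers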;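 also: compound exposure lasts four days before antibody staining and flow analysis; 0% = DMSO wells and 100% = 5 µM fulvestrant positive control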); details: ER-HoxA9 marrow cells, stronger effect = higher value, normalized: vehicle 0, fulvestrant 100

| Structure (SMILES) | percent of DMSO control GFP [1] | GFP response vs DMSO [2] | percent response of DMSO control [3] | GFP response vs DMSO [4] | GFP response, % of DMSO [5] | double positive events [6] [%] | vesicle binding response [6] | inhibition [7] | superoxide response (% of plate) [8] | aptamer binding inhibition [9] | response [10] | inhibition [11] | response [12] | binding (% of control) [13] | efflux inhibition (fraction of control) [14] | inhibition [15] | differentiation response [16] |
| --- | --- | --- | --- | --- | --- | --- | --- | --- | --- | --- | --- | --- | --- | --- | --- | --- | --- |
| COc1ccc(/C=C2\CC/C(=C\c3ccc(OC)c(OC)c3)C2=O)cc1OC | 99.8% (inactive) | 103% (inactive) | 97.1% (inactive) | 97.2% (inactive) | 96.6% (inactive) | 59.8 | 254% (inactive) | -18.9% (inactive) | 99% (inactive) | 3% (inactive) | 17.4% (inactive) | 0.71% (inactive) | -0.5% (inactive) | 98.8% (inactive) | 0.1 (inactive) | 2% (inactive) | -5.68% (inactive) |
| CCCCOC(=O)c1ccc(N)cc1 | 101% (inactive) | 104% (inactive) | 110% (inactive) | 93.7% (inactive) | 105% (inactive) | 59.9 | 183% (inactive) | -15.8% (inactive) | 91.1% (inactive) | -3% (inactive) | -7.71% (inactive) | 53.1% (inactive) | -4.52% (inactive) | 99.4% (inactive) | -0.03 (inactive) | -2% (inactive) | -7.5% (inactive) |
| NC(=O)c1cccnc1 | 86.7% (inactive) | 121% (inactive) | 110% (inactive) | 79.8% (inactive) | 98.7% (inactive) | 45 | 242% (inactive) | 7.43% (inactive) | 111% (inactive) | 3% (inactive) | 8.79% (inactive) | -4.05% (inactive) | 1.76% (inactive) | 99.8% (inactive) | -0.28 (inactive) | 9% (inactive) | -1.64% (inactive) |
| CCOC(=O)c1cc2c(nc1N)CC(C)(CC)OC2 (stereo not drawn) | 101% (inactive) | 109% (inactive) | 91% (inactive) | 127% (inactive) | 100% (inactive) | 61.3 | 170% (inactive) | 9.13% (inactive) | 97.3% (inactive) | -1% (inactive) | -13.4% (inactive) | 38.2% (inactive) | -3.65% (inactive) | 105% (inactive) | -0.24 (inactive) | 3% (inactive) | 60% (active) |
| CCc1cc(C(N)=S)ccn1 | 99.5% (inactive) | 104% (inactive) | 104% (inactive) | 99.1% (inactive) | 107% (inactive) | 63.7 | 166% (inactive) | 9.63% (inactive) | 97.7% (inactive) | 4% (inactive) | -4.68% (inactive) | 4.47% (inactive) | -4.94% (inactive) | 101% (inactive) | 0.12 (inactive) | 1% (inactive) | -8.96% (inactive) |
| O=C(CN1C(=O)/C(=C/c2cccc(Br)c2)SC1=S)Nc1cccnc1 | 101% (inactive) | 105% (inactive) | 101% (inactive) | 109% (inactive) | 109% (inactive) | 58.9 | 59.7% (inactive) | -19.9% (inactive) | 102% (inactive) | 0% (inactive) | -8.62% (inactive) | -4.86% (inactive) | 4.59% (inactive) | 99% (inactive) | -0.41 (inactive) | -10% (inactive) | 2.74% (inactive) |
| CCCC(=O)O[C@]1(C(=O)CCl)[C@@H](C)C[C@H]2[C@@H]3CCC4=CC(=O)C=C[C@]4(C)[C@@]3(F)C(=O)C[C@@]21C | 93.7% (inactive) | 134% (inactive) | 111% (inactive) | 85.8% (inactive) | 87.3% (inactive) | 65.1 | 147% (inactive) | 1.61% (inactive) | 98.4% (inactive) | 3% (inactive) | -4.94% (inactive) | 11.3% (inactive) | -7.84% (inactive) | 94.1% (inactive) | 0.23 (inactive) | 8% (inactive) | 0% (inactive) |
| O=C(c1ccco1)N1CCCN(Cc2nc(-c3ccc4c(c3)OCO4)no2)CC1 | 104% (inactive) | 103% (inactive) | 106% (inactive) | 98.6% (inactive) | 102% (inactive) | 62.2 | 310% (inactive) | -0.45% (inactive) | 102% (inactive) | 2% (inactive) | -9.4% (inactive) | 7.41% (inactive) | -0.63% (inactive) | 94.7% (inactive) | 0.02 (inactive) | 10% (inactive) | -11.5% (inactive) |
| O=C(Cc1ccccc1)NCC(=O)OCC(=O)c1ccccc1Cl | 98.3% (inactive) | 112% (inactive) | 107% (inactive) | 74.3% (inactive) | 93.3% (inactive) | 76.4 | 296% (inactive) | -2.27% (inactive) | 92.9% (inactive) | 4% (inactive) | -1.13% (inactive) | -4.1% (inactive) | 3.49% (inactive) | 106% (inactive) | -0.42 (inactive) | 17% (inactive) | -0.82% (inactive) |
